Assay results from PubChem BioAssay AID1159580 (chemical genetic matrix, 2015).
Among all 5,500 compounds or so, about 2,000 (36%) were called active. Inconclusive results (about 18%) are left out. No stated cut-off is given here; in the data, active means normalized growth mostly below about 0.91 (no sharp cut-off); inconclusive means no clear call, values can overlap the other calls; inactive means mostly above about 0.92. This is one part of the list.

Assay: chemical genetic growth profiling, strain panel (AID 1159580);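 further: tested at 20 µM; growth read once vehicle control cultures reached saturation at 30 °C; 1 = growth at the plate median or of vehicle wells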
Conditions: growth OD

Measured: normalized growth

CC[C@H]1OC(=O)[C@H](C)[C@@H](O[C@H]2C[C@@](C)(OC)[C@@H](O)[C@H](C)O2)[C@H](C)[C@@H](O[C@@H]2O[C@H](C)C[C@H](N(C)C)[C@H]2O)[C@](C)(O)C[C@@H](C)[C@@H]2N[C@@H](COCCOC)O[C@H]([C@H]2C)[C@]1(C)O
inactive: S. cerevisiae deletion strains, locus YJR075W, strain HOC1, stronger effect = lower value 1.05 | S. cerevisiae deletion strains, locus YKL009W, strain mrt4, stronger effect = lower value 1.03 | S. cerevisiae deletion strains, locus YKL068W, stronger effect = lower value 1 | S. cerevisiae deletion strains, locus YKL085W, strain MDH1 (second series), stronger effect = lower value 0.976 | S. cerevisiae deletion strains, locus YKL085W, strain MDH1, stronger effect = lower value 0.976 | S. cerevisiae deletion strains, locus YKL160W, strain elf1, stronger effect = lower value 1 | S. cerevisiae deletion strains, locus YKR001C, strain vps1, stronger effect = lower value 1.01 | S. cerevisiae deletion strains, locus YKR026C, strain gcn3, stronger effect = lower value 0.987 | S. cerevisiae deletion strains, locus YKR091W, strain srl3, stronger effect = lower value 0.997 | S. cerevisiae deletion strains, locus YLL001W, strain dnm1, stronger effect = lower value 0.991 | S. cerevisiae deletion strains, locus YLL026W, stronger effect = lower value 0.984 | S. cerevisiae deletion strains, locus YLL041C, strain sdh2, stronger effect = lower value 0.986 | S. cerevisiae deletion strains, locus YLR027C, strain aat2, stronger effect = lower value 0.991 | S. cerevisiae deletion strains, locus YLR039C, strain RIC1, stronger effect = lower value 0.982 | S. cerevisiae deletion strains, locus YLR058C, strain SHM2, stronger effect = lower value 1.02 | S. cerevisiae deletion strains, locus YLR102C, strain apc9, stronger effect = lower value 1.01 | S. cerevisiae deletion strains, locus YLR113W, strain HOG1, stronger effect = lower value 1.04 | S. cerevisiae deletion strains, locus YLR221C, strain rsa3, stronger effect = lower value 0.993 | S. cerevisiae deletion strains, locus YLR258W, strain gsy2, stronger effect = lower value 1 | S. cerevisiae deletion strains, locus YLR262C, strain YPT6 (second series), stronger effect = lower value 0.985 | S. cerevisiae deletion strains, locus YLR262C, strain YPT6, stronger effect = lower value 1.01 | S. cerevisiae deletion strains, locus YLR268W, strain sec22, stronger effect = lower value 0.999 | S. cerevisiae deletion strains, locus YLR320W, strain mms22, stronger effect = lower value 0.991 | S. cerevisiae deletion strains, locus YLR330W, strain CHS5, stronger effect = lower value 1.01 | S. cerevisiae deletion strains, locus YLR342W, strain FKS1 (second series), stronger effect = lower value 1.02 | S. cerevisiae deletion strains, locus YLR342W, strain FKS1, stronger effect = lower value 0.992 | S. cerevisiae deletion strains, locus YLR357W, strain rsc2, stronger effect = lower value 0.958 | S. cerevisiae deletion strains, locus YLR370C, strain arc18, stronger effect = lower value 0.989 | S. cerevisiae deletion strains, locus YLR371W, strain rom2, stronger effect = lower value 1 | S. cerevisiae deletion strains, locus YLR384C, strain iki3, stronger effect = lower value 0.993 | S. cerevisiae deletion strains, locus YLR418C, strain cdc73, stronger effect = lower value 0.996 | S. cerevisiae deletion strains, locus YML016C, strain PPZ1, stronger effect = lower value 1.01 | S. cerevisiae deletion strains, locus YML032C, strain rad52, stronger effect = lower value 0.999 | S. cerevisiae deletion strains, locus YML120C, strain ndi1, stronger effect = lower value 0.997 | S. cerevisiae deletion strains, locus YML124C, strain tub3, stronger effect = lower value 1 | S. cerevisiae deletion strains, locus YMR058W, strain fet3, stronger effect = lower value 0.997 | S. cerevisiae deletion strains, locus YMR078C, strain ctf18, stronger effect = lower value 1.01 | S. cerevisiae deletion strains, locus YMR125W, strain sto1, stronger effect = lower value 0.992 | S. cerevisiae deletion strains, locus YMR129W, stronger effect = lower value 1 | S. cerevisiae deletion strains, locus YMR205C, strain PFK2, stronger effect = lower value 0.969 | S. cerevisiae deletion strains, locus YMR223W, strain ubp8, stronger effect = lower value 1.02 | S. cerevisiae deletion strains, locus YMR231W, strain pep5, stronger effect = lower value 0.993 | S. cerevisiae deletion strains, locus YMR263W, strain SAP30, stronger effect = lower value 1.03 | S. cerevisiae deletion strains, locus YMR307W, strain GAS1, stronger effect = lower value 0.919 | S. cerevisiae deletion strains, locus YNL067W, strain RPL9B, stronger effect = lower value 1.04 | S. cerevisiae deletion strains, locus YNL071W, strain lat1, stronger effect = lower value 0.999 | S. cerevisiae deletion strains, locus YNL128W, strain TEP1, stronger effect = lower value 1.02 | S. cerevisiae deletion strains, locus YNL183C, strain NPR1, stronger effect = lower value 0.96 | S. cerevisiae deletion strains, locus YNL209W, strain ssb2, stronger effect = lower value 0.988 | S. cerevisiae deletion strains, locus YNL233W, strain BNI4, stronger effect = lower value 1.03 | S. cerevisiae deletion strains, locus YNL248C, strain rpa49, stronger effect = lower value 0.975 | S. cerevisiae deletion strains, locus YNL250W, strain rad50, stronger effect = lower value 1.01 | S. cerevisiae deletion strains, locus YNL271C, strain bni1, stronger effect = lower value 1.01 | S. cerevisiae deletion strains, locus YNL298W, strain CLA4, stronger effect = lower value 1 | S. cerevisiae deletion strains, locus YNL307C, strain MCK1, stronger effect = lower value 1 | S. cerevisiae deletion strains, locus YNL322C, strain KRE1 (second series), stronger effect = lower value 0.995 | S. cerevisiae deletion strains, locus YNR049C, strain mso1, stronger effect = lower value 0.989 | S. cerevisiae deletion strains, locus YNR052C, strain pop2, stronger effect = lower value 1.01 | S. cerevisiae deletion strains, locus YOL006C, strain TOP1, stronger effect = lower value 1.09 | S. cerevisiae deletion strains, locus YOL012C, strain htz1 1.56 | S. cerevisiae deletion strains, locus YOL147C, strain pex11, stronger effect = lower value 1 | S. cerevisiae deletion strains, locus YOR001W, strain rrp6, stronger effect = lower value 0.986 | S. cerevisiae deletion strains, locus YOR061W, strain CKA2, stronger effect = lower value 1.02 | S. cerevisiae deletion strains, locus YOR069W, strain VPS5, stronger effect = lower value 1.01 | S. cerevisiae deletion strains, locus YOR070C, strain gyp1, stronger effect = lower value 0.999 | S. cerevisiae deletion strains, locus YOR080W, strain dia2, stronger effect = lower value 0.995 | S. cerevisiae deletion strains, locus YOR083W, strain WHI5, stronger effect = lower value 0.996 | S. cerevisiae deletion strains, locus YOR106W, strain vam3, stronger effect = lower value 0.999 | S. cerevisiae deletion strains, locus YOR136W, strain idh2, stronger effect = lower value 1 | S. cerevisiae deletion strains, locus YOR144C, strain elg1, stronger effect = lower value 1.01 | S. cerevisiae deletion strains, locus YOR184W, strain ser1, stronger effect = lower value 1 | S. cerevisiae deletion strains, locus YOR231W, strain MKK1, stronger effect = lower value 1.02 | S. cerevisiae deletion strains, locus YOR265W, strain rbl2, stronger effect = lower value 0.996 | S. cerevisiae deletion strains, locus YOR270C, strain vph1, stronger effect = lower value 0.978 | S. cerevisiae deletion strains, locus YOR290C, strain snf2, stronger effect = lower value 0.981 | S. cerevisiae deletion strains, locus YOR316C, strain cot1, stronger effect = lower value 1.01 | S. cerevisiae deletion strains, locus YPL051W, strain arl3, stronger effect = lower value 1.01 | S. cerevisiae deletion strains, locus YPL078C, strain atp4, stronger effect = lower value 0.995 | S. cerevisiae deletion strains, locus YPL106C, strain sse1, stronger effect = lower value 0.978 | S. cerevisiae deletion strains, locus YPL240C, strain hsp82, stronger effect = lower value 0.989 | S. cerevisiae deletion strains, locus YPL256C, strain CLN2, stronger effect = lower value 1.01 | S. cerevisiae deletion strains, locus YPR119W, strain clb2, stronger effect = lower value 1.01 | S. cerevisiae deletion strains, locus YPR141C, strain kar3, stronger effect = lower value 1.01 | S. cerevisiae deletion strains, locus YPR163C, strain tif3, stronger effect = lower value 1.02 | S. cerevisiae deletion strains, locus YPR167C, strain met16, stronger effect = lower value 0.996 | S. cerevisiae deletion strains, strain wtn01, stronger effect = lower value 1 | S. cerevisiae strains, strain wild type, stronger effect = lower value 1.02
